Reference: PubChem BioAssay (Tox21)
Results filed as inconclusive are left out. A call without a number means that no potency is given here. Active and inactive are the calls of the source. Unless noted, calls come from the whole dose curve; as a rule, active = well fitted curve in the direction sought with a large enough effect in the repeat runs; inconclusive = weak or mixed curves; inactive = no such curve, though single readings can be large; an effect the other way counts as inactive or inconclusive.

Key:
[1] = qHTS assay for small molecules that induce genotoxicity in human embryonic kidney cells expressing luciferase-tagged ATAD5 (AID 651632); note: nearly all actives have a fitted effect of over 15% in size; note: potency is the fitted concentration of half-maximal effect
In short: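 Cells were seeded at 2,000 per well, dosed with compound, and incubated 16 hr at 37C in 5% CO2. Luciferase activity was then quantified after a 30 min room-temperature incubation with Amplite.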

[2] = qHTS assay for small molecule agonists of the p53 signaling pathway - cell viability (AID 651633; calls by dose curve; note: nearly all actives have a fitted effect of over 30% in size; note: potency is the fitted concentration of half-maximal effect)
In short: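 p53RE-bla cells were treated with compound for 16 hours at 37 C. Cytotoxicity was then measured as CellTiter-Glo luminescence after 30 min at room temperature.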

[3] = qHTS assay for small molecules that induce genotoxicity in human embryonic kidney cells expressing luciferase-tagged ATAD5 - cell viability (AID 651634; calls by dose curve; note: nearly all actives have a fitted effect of over 25% in size; note: potency is the fitted concentration of half-maximal effect)
In short: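 Cells (HEK293T, luciferase-tagged ATAD5) are seeded at 2,000 per well, dosed with compound or DMSO vehicle, and incubated 15.5 hr at 37C and 5% CO2. CellTiter-Fluor is added for 30 min before fluorescence is measured.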

[4] = qHTS assay for small molecule disruptors of the mitochondrial membrane potential - cell viability (AID 720634; calls by dose curve;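 note: human HepG2 liver cancer cells; series mostly up to about 83 µM; nearly all actives have a fitted effect of over 20% in size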)
In short: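 Cytotoxicity was measured by ATP quantitation in HepG2 wells that had first been treated with compound for 1 hr and stained with m-MPI dye; CellTiter-Glo incubation was 30 min at room temperature.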

[5] = qHTS assay to test for compound auto fluorescence at 590 nm (red) in HepG2 cells (AID 720674)
In short: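 Seeding: 2,000 HepG2 cells/well, MEM/10% FBS, overnight 37 C. Dosing: compound vs DMSO. Incubation: 1 hr, 37 C, 5% CO2. Read: fluorescence 540 ex/590 em, Rose Bengal sodium as red reference.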

[6] = qHTS assay to test for compound auto fluorescence at 535 nm (green) in HepG2 cells (AID 720675)
[7] = qHTS assay to test for compound auto fluorescence at 460 nm (blue) in HEK293 cells (AID 720678); note: potency is the fitted concentration of half-maximal effect
In short: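 Cells were seeded and left to adhere for 4-5 hr at 37C. Compounds were then pin-transferred. After an overnight incubation at 37C under 5% CO2, intrinsic fluorescence at 405/460 nm was measured and referenced to triamterene.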

[8] = qHTS assay for small molecule disruptors of the mitochondrial membrane potential (AID 720635)
In short: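 HepG2 cells exposed to compound 1 hr at 37C, then Mito-MPS dye 30 min. Ratio read of aggregate (540/590 nm) versus monomer (490/535 nm) fluorescence.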

[9] = qHTS assay to test for compound auto fluorescence at 590 nm (red) in HEK293 cells (AID 720679)
In short: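 Each well held 2,000 HEK293 cells in medium containing 10% dialyzed FBS. Following 4-5 hr attachment at 37C, 23 nL test compound or DMSO was added; plates sat overnight, and red fluorescence (540/590nm) was recorded.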
Tags give direction and shape of the fitted curve or compound fluorescence and quenching.

## O=c1oc2cc(O)ccc2s1
[1]
  Potency: inactive
[2]
  Potency: inactive
[3]
  Potency: inactive
[4]
  Potency: inactive
[5]
  Potency: inactive
[6]
  Potency: inactive
[7]
  Potency: inactive

## COCC(=O)Nc1cc(Sc2ccccc2)ccc1N=C(NC(=O)OC)NC(=O)OC
[1]
  Potency: inactive
[2]
  Potency: inactive
[3]
  Potency: 4.22 µM (active)
[4]
  Potency: inactive
[8]
  Potency: inactive
[5]
  Potency: inactive
[6]
  Potency: inactive
[7]
  Potency: inactive
[9]
  Potency: inactive

## Nc1nc2[nH]cc(CCc3ccc(C(=O)N[C@@H](CCC(=O)O)C(=O)O)cc3)c2c(=O)[nH]1
[1]
  Potency: inactive
[2]
  Potency: inactive
[3]
  Potency: inactive
[4]
  Potency: inactive
[8]
  Potency: inactive
[5]
  Potency: inactive
[6]
  Potency: inactive
[7]
  Potency: inactive
[9]
  Potency: inactive

## CNC(C)CCC=C(C)C (configuration not stated)
[1]
  Potency: inactive
[2]
  Potency: inactive
[3]
  Potency: inactive
[4]
  Potency: inactive
[8]
  Potency: inactive
[5]
  Potency: inactive
[6]
  Potency: inactive
[7]
  Potency: inactive
[9]
  Potency: inactive

## CN1CCc2c(c3ccccc3n2Cc2ccccc2)C1
[1]
  Potency: inactive
[2]
  Potency: inactive
[3]
  Potency: inactive
[4]
  Potency: inactive
[5]
  Potency: inactive
[6]
  Potency: inactive
[7]
  Potency: inactive
[9]
  Potency: inactive

## CCOC(=O)c1c[nH]c2cc(OCC(C)C)c(OCC(C)C)cc2c1=O
[1]
  Potency: inactive
[2]
  Potency: inactive
[3]
  Potency: inactive
[4]
  Potency: inactive
[8]
  Potency: inactive
[5]
  Potency: inactive
[6]
  Potency: inactive
[7]
  Potency: inactive
[9]
  Potency: inactive

## CC(CCc1ccc(O)cc1)NCC(O)c1ccc(O)cc1 (configuration not stated)
[1]
  Potency: inactive
[2]
  Potency: inactive
[3]
  Potency: inactive
[4]
  Potency: inactive
[8]
  Potency: inactive
[5]
  Potency: inactive
[6]
  Potency: inactive
[7]
  Potency: inactive
[9]
  Potency: inactive

## C[C@H](/C=C/[C@H](C)C(C)(C)O)[C@H]1CC[C@H]2/C(=C/C=C3C[C@@H](O)C[C@H](O)C3)CCC[C@]12C
[1]
  Potency: inactive
[2]
  Potency: 8.41 µM (active)
[3]
  Potency: inactive
[4]
  Potency: inactive
[5]
  Potency: inactive
[6]
  Potency: inactive
[7]
  Potency: inactive
[9]
  Potency: inactive

## CCN(CC)CCC(=O)N1c2ccccc2Sc2ccc(C(F)(F)F)cc21
[1]
  Potency: inactive
[2]
  Potency: inactive
[3]
  Potency: inactive
[4]
  Potency: inactive
[5]
  Potency: inactive
[6]
  Potency: inactive
[7]
  Potency: inactive
[9]
  Potency: inactive

## CN(C)CCC=C1c2ccccc2C(C)(C)c2ccccc21
[1]
  Potency: inactive
[2]
  Potency: inactive
[3]
  Potency: inactive
[4]
  Potency: inactive
[5]
  Potency: inactive
[6]
  Potency: inactive
[7]
  Potency: inactive

## CC1(C)S[C@@H]2[C@H](NC(=O)[C@H](N)c3ccccc3)C(=O)N2[C@H]1C(=O)OCOC(=O)[C@@H]1N2C(=O)C[C@H]2S(=O)(=O)C1(C)C
[1]
  Potency: inactive
[2]
  Potency: inactive
[3]
  Potency: inactive
[4]
  Potency: inactive
[8]
  Potency: inactive
[5]
  Potency: inactive
[6]
  Potency: inactive
[7]
  Potency: inactive
[9]
  Potency: inactive

## CC(=O)O[C@]1(C(C)=O)CC[C@H]2[C@@H]3CCC4=CC(=O)CC[C@]4(C)[C@@]3(F)[C@@H](O)C[C@@]21C
[1]
  Potency: inactive
[2]
  Potency: inactive
[3]
  Potency: inactive
[4]
  Potency: inactive
[8]
  Potency: inactive
[5]
  Potency: inactive
[7]
  Potency: inactive
[9]
  Potency: inactive

## C[C@H](O)[C@H](O)[C@H]1CNc2nc(N)[nH]c(=O)c2N1
[1]
  Potency: inactive
[2]
  Potency: inactive
[3]
  Potency: inactive
[4]
  Potency: inactive
[8]
  Potency: inactive
[5]
  Potency: inactive
[7]
  Potency: 12.6 µM [fluorescent] (active)
[9]
  Potency: inactive

## CCCCc1cc2c(=O)c(C(=O)OC)c[nH]c2cc1OCc1ccccc1
[1]
  Potency: inactive
[2]
  Potency: inactive
[3]
  Potency: inactive
[4]
  Potency: inactive
[8]
  Potency: inactive
[5]
  Potency: inactive
[7]
  Potency: inactive
[9]
  Potency: inactive

## CO/N=C(\C(=O)N[C@@H]1C(=O)N2C(C(=O)O)=CCS[C@H]12)c1csc(N)n1
[1]
  Potency: inactive
[2]
  Potency: inactive
[3]
  Potency: inactive
[4]
  Potency: inactive
[8]
  Potency: inactive
[5]
  Potency: inactive
[6]
  Potency: inactive
[7]
  Potency: inactive
[9]
  Potency: inactive

## C[C@H]1C[C@@H]2[C@H]([C@@H](O)C[C@@]3(C)[C@H]2CC[C@]3(O)C(=O)COC(=O)CCC(=O)O)[C@@]2(C)C=CC(=O)C=C12
[1]
  Potency: inactive
[2]
  Potency: inactive
[3]
  Potency: inactive
[4]
  Potency: inactive
[5]
  Potency: inactive
[6]
  Potency: inactive
[7]
  Potency: inactive
[9]
  Potency: inactive

## COc1cc(-c2ccc(-[n+]3nc(-c4ccccc4)nn3-c3ccc([N+](=O)[O-])cc3)c(OC)c2)ccc1-[n+]1nc(-c2ccccc2)nn1-c1ccc([N+](=O)[O-])cc1
[1]
  Potency: 5.96 µM (active)
[2]
  Potency: 11.9 µM (active)
[3]
  Potency: 29.8 µM (active)
[4]
  Potency: inactive
[5]
  Potency: inactive
[6]
  Potency: inactive
[7]
  Potency: inactive
[9]
  Potency: inactive

## CC(C)CCCC(C)NC(C)C (configuration not stated)
[1]
  Potency: inactive
[2]
  Potency: inactive
[3]
  Potency: inactive
[4]
  Potency: inactive
[8]
  Potency: inactive
[5]
  Potency: inactive
[6]
  Potency: inactive
[7]
  Potency: inactive
[9]
  Potency: inactive

## CCCCC(O)c1ccccc1 (configuration not stated)
[1]
  Potency: inactive
[2]
  Potency: 26.6 µM (active)
[3]
  Potency: inactive
[4]
  Potency: inactive
[8]
  Potency: inactive
[5]
  Potency: inactive
[7]
  Potency: inactive
[9]
  Potency: inactive

## NC(N)=NCC1COc2ccccc2O1 (configuration not stated)
[1]
  Potency: inactive
[2]
  Potency: inactive
[3]
  Potency: inactive
[4]
  Potency: inactive
[8]
  Potency: inactive
[5]
  Potency: inactive
[6]
  Potency: inactive
[7]
  Potency: inactive
[9]
  Potency: inactive
